The whole screen tested about 320,000 compounds, of which about 22,000 (6.9%) were called active. About 27% were inconclusive and are not listed. Calls follow the shape of the dose curve; as a rule, active = well fitted inhibition curve with a large enough effect; inconclusive = small, poorly fitted or top-dose-only effect, or another doubt; inactive = no such curve, though single readings can be large or run the other way. This excerpt belongs to a sample that is enriched for actives.
% is scaled to controls: 0 for no effect and ±100 for the full control effect; potency is read from the fitted curve at half-maximal effect.

A short description of this experiment: Primary qHTS for delayed death inhibitors of the malarial parasite plastid, 96 hour incubation. Particulars: P. falciparum luciferase reporter growth; series mostly up to 28.7 µM; activity change, negative = inhibition: at the top concentration. The method, boiled down:
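Readout is luminescence from an integrated firefly luciferase in P. falciparum. Red cells, 2% hematocrit and 0.05% parasitemia final, were cultured with compound through two parasite generations (96 hours) at 37 C, 5% CO2.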
(In qHTS, concentration-response curves come from the screen itself.)
In the case of `CC(OC(=O)CNC(=O)c1ccco1)C(=O)Nc1ccc(Cl)cn1` (stereo not drawn), the “activity change, negative = inhibition” value was 19.5% (inactive).

As for `Cc1cccc(NC(=O)C2CCCN(C(=O)Nc3ccc(F)cc3)C2)c1C` (stereo not drawn), the “activity change, negative = inhibition” value is 33.5% (inactive).

Consider `COC(=O)c1cc(CNC(=O)CC(C)c2ccccc2)ccc1OC` (stereo not drawn), for which the “activity change, negative = inhibition” value is 2.52% (inactive).

On to `O=C(NNS(=O)(=O)Cc1ccccc1)c1ccc([N+](=O)[O-])cc1`, for which the “activity change, negative = inhibition” value was 5.29% (inactive).

With `CC1CCN(C(=O)c2cccc(S(=O)(=O)N3CCCc4ccccc43)c2)CC1`, the “activity change, negative = inhibition” value is -9.51% (inactive).

Take `Cc1ccccc1OCC(=O)Nc1ccc2c(c1)ncn2C`: the “activity change, negative = inhibition” value is -3.77% (inactive).

For `CCOC(=O)C1(Cc2ccccc2C)CCCN(C(=O)CCc2c(C)noc2C)C1` (stereo not drawn), the Potency is 11.7 µM (active).

With `COC(=O)c1ccc(/C=C2/C(=O)Oc3ccccc32)cc1`, the “activity change, negative = inhibition” value is 17.3% (inactive).

Regarding `O=C1NS(=O)(=O)c2ccccc21`, the “activity change, negative = inhibition” value is 13.4% (inactive).

With `CCOc1ccc(C(=O)N(Cc2ccc(N(C)C)cc2)C2CCS(=O)(=O)C2)cc1` (stereo not drawn), the activity change, negative = inhibition was 17.3% [at 5.75 µM] (inactive).

In the case of `O=c1o[nH]c(-c2ccccc2)c1N=Nc1c(F)cccc1Cl`, the “activity change, negative = inhibition” value is 43% (inactive).

Turning to `CCOC(=O)c1c(CN2CCOCC2)n(-c2ccccc2)c2ccc(O)cc12`, the “activity change, negative = inhibition” value was 0.0544% (inactive).

`CCCn1nc(C(=O)Nc2ccc3nc(C)sc3c2)c2ccccc2c1=O`: the “activity change, negative = inhibition” value is -16% (inactive).

Take `O=C(O)c1cc(S(=O)(=O)NC2CCCc3ccccc32)ccc1O` (stereo not drawn): the “activity change, negative = inhibition” value was 5.45% (inactive).

`COc1ccc(-c2c(NC(=O)c3ccco3)oc3ccc(Cl)cc3c2=O)cc1`: the “activity change, negative = inhibition” value is -23.7% (inactive).

With `CCCN(CC(=O)Nc1ccc(C(N)=O)cc1)CC(=O)Nc1ccccc1C`, the “activity change, negative = inhibition” value is 3.33% (inactive).

Take `CCOc1cc(C)c(S(=O)(=O)NCc2ccccn2)cc1C`: the “activity change, negative = inhibition” value is -29.9% (inactive).

For the molecule `CCCc1cc(=O)[nH]c(SCC(=O)N2C(C)CCCC2C)n1` (stereo not drawn), the “activity change, negative = inhibition” value was 5.23% (inactive).

On to `C=CCn1c(N)c(C(=O)OCC(C)C)c2nc3ccccc3nc21`, for which the “activity change, negative = inhibition” value is 39.3% (inactive).

In the case of `CC(C)(C)c1ccc(OC2=CS(=O)(=O)c3ccccc32)cc1`, the Potency was 9.28 µM (active).

Consider `COCCn1c(SC(C)C(=O)NC2CC2)nnc1-c1cccc(C)c1` (stereo not drawn), for which the “activity change, negative = inhibition” value was 4.07% (inactive).

As for `CCCCc1cc(=O)oc2c(C)c(OCC(=O)N3CCC(C(N)=O)CC3)ccc12`, the “activity change, negative = inhibition” value was 19.5% (inactive).

As to `CCOC(=O)c1ccccc1CN1C(=O)c2ccccc2S1(=O)=O`, the “activity change, negative = inhibition” value was -21.7% (inactive).

Consider `COc1ccccc1NC(=O)C1=C(C)NC(=O)NC1c1ccc(C)s1` (stereo not drawn), for which the Potency was 6.57 µM (active).

As to `Cc1noc(C)c1CCC(=O)O`, the “activity change, negative = inhibition” value was 2.96% (inactive).

In the case of `CC(=O)c1cccc(NC(=O)C2COc3ccccc3O2)c1` (stereo not drawn), the Potency was 2.62 µM (active).

In the case of `Cc1ccc(F)cc1NC(=O)N1CCCN(c2ccc(C(F)(F)F)cn2)CC1`, the “activity change, negative = inhibition” value was -5.35% (inactive).

For the molecule `O=S1(=O)N=C(N(CCO)/N=C/c2ccccc2F)c2ccccc21`, the “activity change, negative = inhibition” value is -11.7% (inactive).

Turning to `O=C(COc1ccccc1Cl)Nc1ccccc1C(=O)NC1CC1`, the “activity change, negative = inhibition” value was -25% (inactive).

As to `Cc1cccc2c1N(CC(=O)OC(C)C)C(=O)C2=O`, the “activity change, negative = inhibition” value is 38.3% (inactive).

`O=C(Nc1ccc(-n2cccn2)cc1)C1CCN(Cc2ccsc2)CC1`: the “activity change, negative = inhibition” value is 31.9% (inactive).

Turning to `Cc1nc2nc(C)c(NS(=O)(=O)c3ccc(C(C)(C)C)cc3)c(=O)n2[nH]1`, the “activity change, negative = inhibition” value was 26.3% (inactive).

As for `O=C(NCCc1c[nH]c2ccc(Cl)cc12)c1ccc([N+](=O)[O-])cc1`, the “activity change, negative = inhibition” value is -56.9% (inactive).

As for `O=[N+]([O-])c1ccc(N2CCSCC2)cc1O`, the “activity change, negative = inhibition” value was 23.3% (inactive).

In the case of `O=C(/C=C/c1cccc([N+](=O)[O-])c1)N1CCN(Cc2ccccc2)CC1`, the “activity change, negative = inhibition” value is 16.1% (inactive).

In the case of `Cc1cccc(C(C)C)c1NC(=O)COC(=O)C1CC(=O)N(Cc2ccccc2)C1` (stereo not drawn), the “activity change, negative = inhibition” value is 35.6% (inactive).

As for `CCc1nnc(NC(=O)CSCc2cc(=O)n3cc(C)sc3n2)s1`, the “activity change, negative = inhibition” value was 29.2% (inactive).

As to `CCC(CC)C(=O)N1CC(=O)Nc2ccc(Br)cc2C1c1ccccc1` (stereo not drawn), the Potency was 8.28 µM (active).

For the molecule `Cc1c(C(=O)OCC(=O)N2CCCC2=O)oc2ccccc12`, the “activity change, negative = inhibition” value was 20% (inactive).

With `O=C(NCC(c1cccs1)N1CCOCC1)c1cc(Cl)ccc1[N+](=O)[O-]` (stereo not drawn), the “activity change, negative = inhibition” value is 13.4% (inactive).

On to `COc1ccc(C(=O)NCCSc2ccccc2C)cc1`, for which the Potency is 3.29 µM (active).

Regarding `Cc1csc(NC(=O)C2=COCCO2)n1`, the “activity change, negative = inhibition” value was 121% (inactive).

As for `CC1CCCN(S(=O)(=O)c2ccc(-c3ccc(=O)[nH]n3)o2)C1` (stereo not drawn), the “activity change, negative = inhibition” value was -16.1% (inactive).

Turning to `CCOC(=O)c1cc2n(c1N)-c1ccccc1C2=O`, the “activity change, negative = inhibition” value was -2.58% (inactive).

With `CN(CCC1CCOCC1)C(=O)CC1C(=O)NCCN1Cc1cccc(F)c1` (stereo not drawn), the “activity change, negative = inhibition” value was 81.9% (inactive).

Turning to `CC(=O)c1c(C)n(-c2ccc(N(C)C)cc2)c2ccc(OCC(N)=O)cc12`, the Potency was 9.28 µM (active).

`COc1ccc2c(c1)OC(O)(C(F)(F)C(F)F)CC2=O` (stereo not drawn): the Potency is 0.828 µM (active).

With `COc1cc(Cl)c(C)cc1NC(=O)CSc1nnc(-c2ccco2)n1CC(C)C`, the Potency was 10.4 µM (active).

Take `CCCCn1c(=S)[nH]c2cc(S(=O)(=O)N3CCCCC3)ccc21`: the Potency is 9.28 µM (active).

Regarding `OCC[C@H]1C[C@@H](O)[C@H](O)[C@]2(OCCCc3ccccc32)O1`, the “activity change, negative = inhibition” value was 63.6% (inactive).

With `COc1ccc(Cl)cc1NC(=O)CCN1CCOCC1`, the “activity change, negative = inhibition” value was 1.33% (inactive).

On to `CC(C)OC(=O)CN1C(=O)c2ccccc2C1=O`, for which the Potency is 7.38 µM (active).

`C=CCn1c(COc2ccccc2F)nnc1SCC(=O)N1CC(=O)Nc2ccccc21`: the Potency is 8.28 µM (active).

The record behind these values is PubChem BioAssay AID504834 (National Center for Advancing Translational Sciences (NCATS), 2011).
